The target in test [1] is Tyrosine-protein kinase SYK (Homo sapiens) (UniProt P43405). To be noted: at 10 µM.
Test [2] addresses T1, Mitogen-activated protein kinase kinase kinase 7 (Homo sapiens) (UniProt O43318).
T1 sequence (whole entry): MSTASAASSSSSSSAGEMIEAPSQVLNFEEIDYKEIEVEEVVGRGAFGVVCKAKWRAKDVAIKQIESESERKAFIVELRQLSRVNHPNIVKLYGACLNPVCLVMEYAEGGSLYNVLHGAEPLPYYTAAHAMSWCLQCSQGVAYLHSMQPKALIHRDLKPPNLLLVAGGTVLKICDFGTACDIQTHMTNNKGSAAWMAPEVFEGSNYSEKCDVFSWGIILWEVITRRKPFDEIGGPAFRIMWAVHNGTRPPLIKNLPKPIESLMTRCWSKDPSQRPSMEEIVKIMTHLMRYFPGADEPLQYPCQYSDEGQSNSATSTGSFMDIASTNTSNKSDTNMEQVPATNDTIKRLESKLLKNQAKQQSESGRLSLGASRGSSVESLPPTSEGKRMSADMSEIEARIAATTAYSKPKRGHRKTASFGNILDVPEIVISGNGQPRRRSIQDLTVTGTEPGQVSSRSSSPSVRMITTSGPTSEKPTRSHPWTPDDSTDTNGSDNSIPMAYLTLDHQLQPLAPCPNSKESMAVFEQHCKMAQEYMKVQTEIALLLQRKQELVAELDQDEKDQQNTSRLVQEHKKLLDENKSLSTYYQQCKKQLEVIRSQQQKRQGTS
To be noted: at 1 µM.

Test [3] concerns the target T1, Mitogen-activated protein kinase kinase kinase 7 (Homo sapiens). To be noted: at 10 µM.
Test [4] concerns the target T2, Serine/threonine-protein kinase TAO1 (Homo sapiens) (UniProt Q7L7X3).
T2 sequence (whole entry): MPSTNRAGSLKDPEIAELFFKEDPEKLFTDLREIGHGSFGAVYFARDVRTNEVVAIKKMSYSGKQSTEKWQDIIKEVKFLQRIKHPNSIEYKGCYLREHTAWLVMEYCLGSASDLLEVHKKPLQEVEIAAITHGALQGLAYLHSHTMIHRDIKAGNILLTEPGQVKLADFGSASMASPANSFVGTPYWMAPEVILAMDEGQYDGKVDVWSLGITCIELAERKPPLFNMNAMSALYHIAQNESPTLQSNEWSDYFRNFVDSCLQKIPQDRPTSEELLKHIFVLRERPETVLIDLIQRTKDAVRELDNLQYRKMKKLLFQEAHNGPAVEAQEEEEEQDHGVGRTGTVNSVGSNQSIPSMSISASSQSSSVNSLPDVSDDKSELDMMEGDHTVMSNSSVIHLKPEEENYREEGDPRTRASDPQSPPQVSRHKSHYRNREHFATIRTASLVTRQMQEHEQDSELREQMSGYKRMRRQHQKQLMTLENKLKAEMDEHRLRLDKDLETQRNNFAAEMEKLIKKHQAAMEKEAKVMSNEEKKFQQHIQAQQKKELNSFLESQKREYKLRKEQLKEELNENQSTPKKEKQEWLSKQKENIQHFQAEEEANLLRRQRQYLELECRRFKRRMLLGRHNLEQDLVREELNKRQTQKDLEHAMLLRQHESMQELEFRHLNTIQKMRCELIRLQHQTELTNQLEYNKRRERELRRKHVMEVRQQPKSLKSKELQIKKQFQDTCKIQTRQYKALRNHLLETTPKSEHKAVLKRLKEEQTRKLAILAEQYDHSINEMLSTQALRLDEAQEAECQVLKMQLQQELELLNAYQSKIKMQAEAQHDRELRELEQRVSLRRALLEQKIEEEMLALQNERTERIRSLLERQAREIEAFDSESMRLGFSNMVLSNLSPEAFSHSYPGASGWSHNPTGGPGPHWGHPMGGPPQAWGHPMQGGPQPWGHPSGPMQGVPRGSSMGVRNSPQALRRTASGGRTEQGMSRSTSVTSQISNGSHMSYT
To be noted: at 1 µM.

Test [5] addresses T2, Serine/threonine-protein kinase TAO1 (Homo sapiens). To be noted: at 10 µM.
Test [6] has as its target T3, Serine/threonine-protein kinase TAO2 (Homo sapiens) (UniProt Q9UL54).
T3 sequence (whole entry): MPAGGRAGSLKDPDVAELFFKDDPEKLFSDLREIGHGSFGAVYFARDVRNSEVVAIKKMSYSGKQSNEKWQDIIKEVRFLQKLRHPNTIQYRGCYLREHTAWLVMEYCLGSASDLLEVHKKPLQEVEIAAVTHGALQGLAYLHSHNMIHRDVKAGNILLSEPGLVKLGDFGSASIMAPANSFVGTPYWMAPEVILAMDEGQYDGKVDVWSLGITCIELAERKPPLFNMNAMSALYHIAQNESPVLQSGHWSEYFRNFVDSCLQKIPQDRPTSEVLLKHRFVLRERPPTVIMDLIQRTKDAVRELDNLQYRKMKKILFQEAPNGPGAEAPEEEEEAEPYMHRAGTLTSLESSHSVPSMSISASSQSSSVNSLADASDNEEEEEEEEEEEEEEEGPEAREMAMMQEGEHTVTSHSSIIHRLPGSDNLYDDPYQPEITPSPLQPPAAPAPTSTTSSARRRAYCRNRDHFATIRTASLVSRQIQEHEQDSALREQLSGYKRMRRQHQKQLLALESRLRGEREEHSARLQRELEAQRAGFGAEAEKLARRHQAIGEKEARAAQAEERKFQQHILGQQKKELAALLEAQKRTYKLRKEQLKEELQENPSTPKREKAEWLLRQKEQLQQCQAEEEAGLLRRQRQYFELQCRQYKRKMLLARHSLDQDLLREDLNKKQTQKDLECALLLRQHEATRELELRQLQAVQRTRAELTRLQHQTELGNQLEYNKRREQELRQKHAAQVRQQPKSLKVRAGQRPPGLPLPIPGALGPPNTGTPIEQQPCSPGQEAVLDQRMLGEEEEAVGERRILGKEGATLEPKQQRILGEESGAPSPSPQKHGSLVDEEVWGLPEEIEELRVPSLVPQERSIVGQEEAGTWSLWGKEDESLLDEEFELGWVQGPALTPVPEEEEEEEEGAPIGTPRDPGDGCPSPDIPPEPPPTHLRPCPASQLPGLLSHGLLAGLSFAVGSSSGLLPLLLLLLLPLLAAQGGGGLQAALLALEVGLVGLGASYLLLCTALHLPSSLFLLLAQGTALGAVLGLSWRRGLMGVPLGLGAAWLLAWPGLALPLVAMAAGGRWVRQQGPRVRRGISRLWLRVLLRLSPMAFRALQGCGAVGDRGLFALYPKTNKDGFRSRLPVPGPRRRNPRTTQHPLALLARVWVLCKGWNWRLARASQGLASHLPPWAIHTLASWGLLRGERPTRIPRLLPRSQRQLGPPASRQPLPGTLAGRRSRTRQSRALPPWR
To be noted: at 10 µM.

Test [7] concerns the target T4, Serine/threonine-protein kinase TAO3 (Homo sapiens) (UniProt Q9H2K8).
T4 sequence (whole entry): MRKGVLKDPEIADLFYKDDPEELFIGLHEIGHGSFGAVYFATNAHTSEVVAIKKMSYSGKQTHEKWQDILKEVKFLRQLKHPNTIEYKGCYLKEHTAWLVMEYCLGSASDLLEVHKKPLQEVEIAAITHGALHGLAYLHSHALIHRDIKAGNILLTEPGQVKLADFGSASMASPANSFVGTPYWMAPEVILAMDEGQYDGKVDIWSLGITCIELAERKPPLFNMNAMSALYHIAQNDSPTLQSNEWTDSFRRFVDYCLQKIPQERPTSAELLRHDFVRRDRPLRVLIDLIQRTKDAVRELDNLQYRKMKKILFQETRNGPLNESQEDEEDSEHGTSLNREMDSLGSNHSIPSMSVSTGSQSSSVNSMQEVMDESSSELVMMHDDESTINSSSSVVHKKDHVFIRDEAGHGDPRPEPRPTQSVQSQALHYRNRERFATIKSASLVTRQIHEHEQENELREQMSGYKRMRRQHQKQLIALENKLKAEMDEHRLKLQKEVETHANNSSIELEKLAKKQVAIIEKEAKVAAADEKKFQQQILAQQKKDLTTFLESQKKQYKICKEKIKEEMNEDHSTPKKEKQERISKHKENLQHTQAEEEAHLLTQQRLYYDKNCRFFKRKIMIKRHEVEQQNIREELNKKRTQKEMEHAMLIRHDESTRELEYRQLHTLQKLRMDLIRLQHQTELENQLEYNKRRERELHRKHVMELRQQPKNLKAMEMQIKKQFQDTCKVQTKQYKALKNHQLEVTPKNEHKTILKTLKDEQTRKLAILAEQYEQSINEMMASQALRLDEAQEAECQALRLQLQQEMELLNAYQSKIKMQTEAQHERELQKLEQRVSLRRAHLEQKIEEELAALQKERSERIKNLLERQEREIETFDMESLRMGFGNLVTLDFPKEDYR
To be noted: at 1 µM.

Test [8] addresses T4, Serine/threonine-protein kinase TAO3 (Homo sapiens). To be noted: at 10 µM.
For test [9], the target named is T5, Serine/threonine-protein kinase TBK1 (Homo sapiens) (UniProt Q9UHD2).
T5 sequence (whole entry): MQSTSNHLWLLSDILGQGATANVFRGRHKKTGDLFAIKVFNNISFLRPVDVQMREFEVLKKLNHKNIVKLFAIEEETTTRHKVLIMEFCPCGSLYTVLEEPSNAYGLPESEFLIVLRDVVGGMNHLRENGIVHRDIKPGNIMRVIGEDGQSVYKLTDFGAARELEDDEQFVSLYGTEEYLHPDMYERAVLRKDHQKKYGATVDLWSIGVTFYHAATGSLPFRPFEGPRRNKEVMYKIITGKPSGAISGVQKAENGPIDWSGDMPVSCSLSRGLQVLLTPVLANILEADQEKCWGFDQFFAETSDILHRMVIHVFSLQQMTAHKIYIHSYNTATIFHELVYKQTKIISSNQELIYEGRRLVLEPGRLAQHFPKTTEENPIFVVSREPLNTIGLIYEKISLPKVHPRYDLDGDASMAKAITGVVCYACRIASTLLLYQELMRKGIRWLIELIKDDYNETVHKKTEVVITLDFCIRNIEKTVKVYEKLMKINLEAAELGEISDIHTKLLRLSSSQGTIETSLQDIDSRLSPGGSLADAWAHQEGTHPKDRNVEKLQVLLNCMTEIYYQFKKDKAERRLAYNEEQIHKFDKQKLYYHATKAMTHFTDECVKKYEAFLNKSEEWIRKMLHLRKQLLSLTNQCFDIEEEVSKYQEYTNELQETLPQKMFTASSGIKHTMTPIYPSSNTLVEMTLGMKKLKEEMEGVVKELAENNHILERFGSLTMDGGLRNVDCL
To be noted: at 1 µM.

The results in this text go back to ChEMBL document CHEMBL2218924, “A broad activity screen in support of a chemogenomic map for kinase signalling research and drug discovery” (Biochem J, 2013).

As for `O=C1c2ccccc2-[n+]2ccc3c([nH]c4ccccc43)c21`, the residual activity stood at 90% in [1]; 93% in test [2]; 82% in [3]; 96% in [4]; 86% in [5]; 90% in test [6]. Moreover, the figures for the residual activity in test [7], in [8] and in [9] were 89%, 90% and 58%, respectively.
